# Screen size: about 360,000 compounds; about 11,000 (3.1%) were called active. No stated cut-off is given here; in the data, active means activity change below about -30%; inactive means the rest. The list comes from a sample in which actives are over-represented; it also holds similar structures and randomly drawn compounds.
# Molecular target: D(1A) dopamine receptor (Homo sapiens) (UniProt P21728)
# Experiment: Antagonist of Human D 1 Dopamine Receptor: qHTS
# Details: HEK293 TREx D1 cells, calcium flux, dopamine EC80; at 10 µM; stronger effect = lower value
# Outline: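 Using tetracycline-induced force-coupled D1 Hek293 cells and a calcium dye, signals were followed for 180 s after compound, then for 180 s after EC80 dopamine, to detect inhibitors.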
# On the % scale 0 is the no-effect control and ±100 the full control effect.
# D(1A) dopamine receptor (Homo sapiens), sequence (P21728 whole entry, looked up): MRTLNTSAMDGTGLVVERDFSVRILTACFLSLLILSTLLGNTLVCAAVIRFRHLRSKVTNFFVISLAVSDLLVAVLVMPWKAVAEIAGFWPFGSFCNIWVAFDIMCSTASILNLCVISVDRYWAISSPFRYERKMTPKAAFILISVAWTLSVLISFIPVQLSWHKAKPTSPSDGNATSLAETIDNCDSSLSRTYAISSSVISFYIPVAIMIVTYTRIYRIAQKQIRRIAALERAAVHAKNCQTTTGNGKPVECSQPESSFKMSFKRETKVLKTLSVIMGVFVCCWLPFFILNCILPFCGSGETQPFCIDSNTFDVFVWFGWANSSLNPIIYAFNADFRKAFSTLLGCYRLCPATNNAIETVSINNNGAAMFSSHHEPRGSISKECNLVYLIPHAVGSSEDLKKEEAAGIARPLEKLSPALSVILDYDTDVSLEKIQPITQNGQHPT
row,Structure (SMILES),"activity change, negative = inhibition"
1,CCOc1ccc(CCNC(=O)c2c(C)oc3ncn(C)c(=O)c23)cc1,3.92% (inactive)
2,CN1CCN(C(=O)c2ccc(NS(=O)(=O)c3ccccc3)cc2)CC1,-3.19% (inactive)
3,Cc1ccc(OCCSc2nc(-c3cccs3)nc3cc(=O)[nH]n23)cc1Cl,-20.2% (inactive)
4,Cc1ccc(CCNC(=O)c2nnc(Cc3cccc(F)c3)o2)cc1,-1.29% (inactive)
5,CCC(=O)N1CCc2cc(Br)cc(S(=O)(=O)CCC(=O)N3CCN(c4ccc(F)cc4)CC3)c21,-13.8% (inactive)
6,CN(C)CCCn1c(SCc2ccc(Cl)cc2)nnc1-c1ccncc1,10.2% (inactive)
7,N#Cc1nc(/C=C/c2ccc(F)cc2)oc1NC1CCCCC1,-1.82% (inactive)
8,O=C(NCc1nnc(C(=O)Nc2ccc(C(F)(F)F)cc2Cl)o1)c1ccccc1,-10% (inactive)
9,O=c1cc(COc2cccc(C(F)(F)F)c2)nc2sc3c(n12)CCCC3,-4.09% (inactive)
10,CC(C)C[C@H](CO)Nc1nc(N(C)c2cccc(Cl)c2)c2ncn(C(C)C)c2n1,-34% (active)
11,O=C(CN1C(=O)CCn2nc(-c3ccccc3)cc21)NCc1ccccc1,-7.67% (inactive)
12,Cc1cccc(N2CCN(c3ccc(C(N)=O)cc3[N+](=O)[O-])CC2)c1C,9.32% (inactive)
13,O=S(=O)(Nc1ccc2nc(-c3cccc(Cl)c3)oc2c1)c1ccccc1,2.59% (inactive)
14,S=C(Nc1ccc(Br)cc1Cl)NC1CCN(Cc2ccccc2)CC1,-18.2% (inactive)
15,Cc1cccc(-c2noc(CCC(=O)NC3CCCC3)n2)c1,-18.1% (inactive)
16,Cc1ccc(-c2cnc(C3CC3)o2)cc1S(=O)(=O)Nc1cccc(C)c1C,9.76% (inactive)
17,Cc1ccc(CCNC(=O)c2ccc(CS(=O)(=O)Cc3cccc(C)c3)o2)cc1,-10.5% (inactive)
18,Cc1cccc2c(=O)cc(CSc3ccccc3NC(=O)C(C)C)[nH]c12,-2.11% (inactive)
19,Cc1cc(C=O)c(C)n1-c1ccc(NC2CCCCC2)c([N+](=O)[O-])c1,-2.05% (inactive)
20,O=C(CC1NCCNC1=O)Nc1cc(Cl)cc(Cl)c1 (configuration not stated),4.63% (inactive)
21,CCOC(=O)NNc1cc(C(F)(F)F)ccn1,-4.5% (inactive)
22,COc1ccc(CNC(=O)c2ccc(NC(=O)N3CC4CCCN4c4ccccc43)cc2)cc1 (configuration not stated),40.5% (inactive)

row,Structure (SMILES),"activity change, negative = inhibition"
1,CC(=O)N1CCN(c2ccc(NCc3ccc(C(C)C)cc3)cc2)CC1,-50.6% (active)
2,CC1=C(C(=O)OCc2ccc(C)cc2)C(c2ccccc2Cl)CC(=O)N1 (configuration not stated),-1.32% (inactive)
3,Cc1ccc(NC(=O)CCCn2c(=O)c3cccn3c3ccccc32)cc1Cl,-14.3% (inactive)
4,COc1ccc(C(=O)NC2CC(C)(C)NC(C)(C)C2)cc1OC,-30.4% (active)
5,Cn1nnnc1SCCCNCc1cccc(OCc2ccc(Cl)cc2)c1,-15.2% (inactive)
6,CCOC(=O)N1CCN(CC(=O)c2ccc3c(c2)CCN3)CC1,-32.2% (active)
7,COc1ccccc1CCNS(=O)(=O)c1cc2c3c(c1)C(C)C(=O)N3CCC2 (configuration not stated),-6.83% (inactive)
8,COc1cc(OC)c(OC)cc1/C=C/c1nc2ccccc2c(=O)n1-c1ccc(Br)c(C)c1,0.553% (inactive)
9,Cc1cccc(OCC(O)Cn2c(=N)n(CCN3CCOCC3)c3ccccc32)c1 (configuration not stated),-8.76% (inactive)
10,COc1cc(OC)c(NC(=O)N2CC3CCCN3c3ccccc32)cc1Cl (configuration not stated),46.3% (inactive)
11,CN(C(=O)CSc1nc2ccc(NC(=O)COc3ccccc3)cc2s1)c1ccccc1,-11.3% (inactive)
12,O=C(Nc1ccc([N+](=O)[O-])cc1)C1CC12CCC2 (configuration not stated),-56.8% (active)
13,CCc1ccccc1NC(=O)c1cnn(-c2ccc(F)cc2)c1C1CCNCC1,-15.1% (inactive)
14,Cc1ccc(-n2nc(C)c(C(=O)O)c2-n2cccc2)cc1,-8.13% (inactive)
15,COc1ccc(C(=O)NC2CC2)cc1OC1CCN(Cc2cnn(C)c2)CC1,-6.25% (inactive)
16,CCOc1ccc(CN2CCN(Cc3c[nH]c4ccccc34)CC2)cc1,4.58% (inactive)
17,COc1cccc(NC(=O)CC2C(=O)NCCN2C(=S)Nc2ccc(F)cc2)c1 (configuration not stated),-8.91% (inactive)
18,COc1cccc(NC(=S)N(CCc2c(C)[nH]c3ccccc23)Cc2ccco2)c1,-45.7% (active)
19,Fc1ccccc1CNC(=S)Nc1ccc(Cl)cc1,-38.1% (active)
20,O=C(CN1C(=O)COc2ccc(S(=O)(=O)N3CCCCCC3)cc21)N1CCN(c2cccc(C(F)(F)F)c2)CC1,-0.903% (inactive)
21,CC(C)(C)N1C(=O)[C@H]2[C@@H](c3ccc(Br)cc3)N3C(=O)N(c4cccc(Cl)c4)C(=O)[C@@]3(C)[C@H]2C1=O,-17.7% (inactive)
22,Brc1cccc(-c2nnn3c2nc(NC2CCCCC2)c2ccccc23)c1,11.9% (inactive)

row,Structure (SMILES),"activity change, negative = inhibition"
1,CCN1CCCC1CNC(=O)Cn1cnc2ccc(S(=O)(=O)N3CCC(C)CC3)cc2c1=O (configuration not stated),-45% (active)
2,CCOC(=O)c1c(S(=O)(=O)NCC(=O)Nc2ccc(Cl)c(C(F)(F)F)c2)c(C)n(C)c1C,-17.1% (inactive)
3,CC(=O)c1sc(N/N=C/c2ccc(C(C)C)cc2)nc1C,-11% (inactive)
4,CC1CN(C(=O)N2CCC(C(=O)NCc3cccs3)CC2)c2ccccc2O1 (configuration not stated),-3.92% (inactive)
5,O=C1CSC2(C(=O)N(Cc3ccccc3)c3ccccc32)N1c1cccc(F)c1 (configuration not stated),-4.64% (inactive)
6,COc1ccc(S(=O)(=O)NC(C)C(=O)N2CCCCCC2)cc1 (configuration not stated),6.5% (inactive)
7,Cc1cccc(NC(=O)c2nc(S(=O)(=O)Cc3ccccc3)ncc2Cl)c1,-28.7% (inactive)
8,CONC(=O)c1cc(OCC(F)(F)F)ccc1OCC(F)(F)F,8% (inactive)
9,COc1ccccc1NC(=O)Nc1nc(CC(=O)Nc2ccccc2F)cs1,2.24% (inactive)
10,COc1cccc(-c2cccc(NC(=O)C3CCN(C4CCC4)CC3)c2)c1,30.7% (inactive)
11,CCOc1ccc(C(=O)NC(=S)Nc2ccc(N3CCOCC3)c(Cl)c2)cc1[N+](=O)[O-],-18.8% (inactive)
12,CN(Cc1ccccc1)C(=O)COc1ccccc1,2.23% (inactive)
13,COc1ccccc1C(C)NC(=O)Cc1ccsc1 (configuration not stated),-36.8% (active)
14,O=C1CN(C(=O)Nc2ccccc2C(F)(F)F)C(c2ccccc2)c2c(sc3c2CCCC3)N1 (configuration not stated),-10.2% (inactive)
15,COc1ccc(C(=O)CCc2ccccc2O)c(OC)c1,-22.2% (inactive)
16,CCOC(=O)c1ccc2[nH]c3c(c2c1)CCCC3NC=O (configuration not stated),-2.15% (inactive)
17,CCC(C(=O)Nc1cc(OC)ccc1OC)n1c(=O)c(C(F)(F)F)nc2ccccc21 (configuration not stated),-23.6% (inactive)
18,COc1cccc(CNc2nccn(-c3ccc(OC)c(OC)c3)c2=O)c1,6.9% (inactive)
19,Cc1c(Cl)cccc1NC(=O)C1CCCN(C(=O)c2cnn(-c3ccccc3)c2-n2cccc2)C1 (configuration not stated),7.6% (inactive)
20,CCOC(=O)[C@H]1[C@H]2COc3cc(OC)ccc3[C@@H]2N2C(=O)N(c3ccc(Br)cc3)C(=O)[C@@]12C,-55.7% (active)
21,COc1cc(C(=O)NNC(=O)c2ccc(S(=O)(=O)N3CCCCC3)cc2)cc(OC)c1OC,-4.12% (inactive)
22,COC(=O)c1ccc(NC(=O)C(C)N2C(=O)c3ccccc3C2=O)cc1 (configuration not stated),-2.2% (inactive)

row,Structure (SMILES),"activity change, negative = inhibition"
1,COC(=O)c1sc(-c2ccc(C(C)(C)C)cc2)cc1NC(=O)/C=C/C(=O)O,-37% (active)
2,CN(C)CCCN1C(=O)CSC1c1ccc([N+](=O)[O-])cc1 (configuration not stated),26.5% (inactive)
3,CCc1ccccc1N1CC(c2nc3ccccc3n2CCCCOc2ccccc2)CC1=O (configuration not stated),-13.7% (inactive)
4,Cc1ccc2nc(C)c3c(c2c1)N(c1ccccc1)CC3,-47.3% (active)
5,CC(C)(C)c1ccc(C(=O)NCC(c2ccc(Cl)cc2)N2CCOCC2)cc1 (configuration not stated),-13.3% (inactive)
6,Cc1cc(F)ccc1NC1(c2ccccc2)C(=O)c2ccccc2C1=O,-5.68% (inactive)
7,CC1=C(C(=O)Nc2ccccc2Cl)C(c2cccs2)n2ncnc2N1 (configuration not stated),4.21% (inactive)
8,COc1ccc(OC)c(NC(=O)CN2CCCN(Cc3cc(C)ccc3C)S2(=O)=O)c1,2.17% (inactive)
9,S=c1[nH]nc(-c2ccco2)n1/N=C/c1ccc(Br)s1,-38.6% (active)
10,CC(=O)c1cccc(NC(=S)N2CCCC2)c1,-8.06% (inactive)
11,CCCn1nc(Oc2nc(NC(C)C)nc(N(C)C)n2)ccc1=O,-79.5% (active)
12,O=C(CN1CCN(Cc2ccc(Cl)cc2)C1=O)NCc1ccc(F)cc1,6.15% (inactive)
13,CN(C)c1ccc(C(=O)NCC(=O)OC(C(=O)Nc2cc(C(F)(F)F)ccc2Cl)c2ccccc2)cc1 (configuration not stated),-15.1% (inactive)
14,CCOc1ccccc1NC(=O)CCN1CCN(S(=O)(=O)c2ccc(OC)cc2)CC1,-3.32% (inactive)
15,COc1ccc(CNC(=O)c2cc3c(=O)[nH]c4ccccc4c3s2)cc1,-33.6% (active)
16,CCOC(=O)C1CCCN(CC(=O)Nc2cc(C)c3c(=O)oc4ccccc4c3n2)C1 (configuration not stated),-9.54% (inactive)
17,COc1ccc(-c2nn3c(-c4ccc(OC)cc4)nnc3c3ccccc23)cc1,-13.1% (inactive)
18,CCCCC(=O)NNC(=S)NC(=O)C(c1ccccc1)c1ccccc1,-50.5% (active)
19,CCc1ccc(NC(=O)CC2C(=O)NCCN2C(=S)Nc2ccccc2)cc1 (configuration not stated),-31.7% (active)
20,O=C(NCCc1ccc(Cl)cc1)c1cccc(N2CCCC2=O)c1,-8.26% (inactive)
21,COc1cccc(C2C(C(=O)Nc3ccc(C)cc3C)=C(C)Nc3c(C(=O)Nc4ccccc4)cnn32)c1 (configuration not stated),0.0774% (inactive)

# From PubChem BioAssay AID504652 (National Center for Advancing Translational Sciences (NCATS), 2011)
